Tau fluor counter: Counterscreen qHTS for Inhibitors of Tau Fibril Formation, Fluorescence Polarization | tau K18 P301L Alexa594 fluorescence, heparin fibrillization | Potency, µM (highest dose often 57.7 µM) | actives 0.93% (n = 280,000) | AID 1463, 2008; further: nearly all actives have a fitted effect of over 55% in size
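Human K18 P301L tau (15 uM unlabeled plus 0.24 uM Alexa 594-labeled, final) in 100 mM sodium acetate pH 7 was mixed with compound and 20 uM heparin and incubated 6 hr at 37 C.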
FBPA coupling cs: qHTS Assay for Inhibitors of Fructose-1,6-bisphosphate Aldolase from Giardia Lamblia: Coupling assay counterscreen | coupling enzyme system counterscreen, AmpLite Red fluorescence | activity change, negative = inhibition, % at 58.2 µM, hits read low | actives 0.67% (n = 290,000); in the data active means activity change below about -30%
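First, compound is pin-transferred into glyceraldehyde-3-phosphate coupling-enzyme reagent at 57.5 uM final and held 10 min at RT. Next, substrate, coupling system and AmpLite Red are added. After 20 min RT, fluorescence (525/598 nm) is read.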
Sfp PPTase inh: qHTS Assay for Inhibitors of Bacillus subtilis Sfp phosphopantetheinyl transferase (PPTase) | actives 3.5% (n = 310,000) | Potency, µM, usual class: inhibitors | 4'-phosphopantetheinyl transferase ffp (Bacillus subtilis), Q9F4F7 | Biochemical Sfp PPTase activity, qHTS | AID 1490, 2009;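 further: the enzyme is Sfp with the accession as filed and its product quenches rhodamine fluorescence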
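Compounds were incubated with enzyme (final 15 nM) for 15 min at room temperature before substrate addition started the reaction. Fluorescence at 525 nm excitation, 598 nm emission was recorded immediately and after 30 minutes.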
KDM4E inh: qHTS Assay for Inhibitors of Human Jumonji Domain Containing 2E (JMJD2E); AID 2147, 2009; Potency, µM (series often up to 57.1 µM), most hits filed as inhibitors; JMJD2E catalytic domain, FDH-coupled NADH fluorescence (FDH is formaldehyde dehydrogenase); actives 1.6% (n = 230,000); active means well fitted inhibition curve with a large enough effect, not every such curve was filed as active; inconclusive means small, poorly fitted or top-dose-only effect, or another doubt; inactive means no such curve, though single readings can be large or run the other way; further: nearly all actives have a fitted effect of over 50% in size
Target sequence (B2RXH2 1-337 limits assumed): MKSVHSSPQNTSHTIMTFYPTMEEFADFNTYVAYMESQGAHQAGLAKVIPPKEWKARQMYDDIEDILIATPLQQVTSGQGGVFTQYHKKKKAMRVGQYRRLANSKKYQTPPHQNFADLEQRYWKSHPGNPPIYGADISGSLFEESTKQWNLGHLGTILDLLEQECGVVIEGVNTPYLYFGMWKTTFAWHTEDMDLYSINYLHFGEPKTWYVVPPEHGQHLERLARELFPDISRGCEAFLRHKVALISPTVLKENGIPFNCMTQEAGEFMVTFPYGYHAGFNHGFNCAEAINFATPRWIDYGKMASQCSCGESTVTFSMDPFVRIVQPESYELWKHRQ
Tau fibril FP: qHTS for Inhibitors of Tau Fibril Formation, Fluorescence Polarization; Microtubule-associated protein tau (Homo sapiens), P10636; K18 P301L tau heparin fibrillization, Alexa594 FP, 6 h; Potency, µM (doses to about 57.7 µM), hits mostly inhibitors; actives 0.39% (n = 280,000); further: nearly all actives have a fitted effect of over 55% in size
Target sequence (P10636 561-689 P618L limits assumed): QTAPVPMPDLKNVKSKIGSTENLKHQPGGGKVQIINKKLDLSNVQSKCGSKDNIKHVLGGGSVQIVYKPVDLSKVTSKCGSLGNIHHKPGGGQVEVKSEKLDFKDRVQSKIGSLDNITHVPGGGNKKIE
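Steps: dispense K18 P301L tau (15 uM plus 0.24 uM Alexa 594 tracer, final) in pH 7 sodium acetate; add compound; add heparin (20 uM final); incubate 6 hr, 37 C; add ThT (30 uM final); after 1 hr ambient, read FP.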
Tau ThT inhib: qHTS for Inhibitors of Tau Fibril Formation, Thioflavin T Binding | actives 2.1% (n = 270,000) | recombinant tau K18 P301L (four-repeat tau fragment), heparin-induced fibrillization, ThT fluorescence | Potency, µM (highest dose often 57.4 µM), actives largely listed as inhibitors; further: nearly all actives have a fitted effect of over 55% in size
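Heparin-induced (20 uM) aggregation of recombinant human K18 P301L tau, 15 uM unlabeled with 0.24 uM labeled, pH 7 acetate buffer, 6 hr at 37 C with compound. Fibrils quantified by 30 uM ThT fluorescence after 1 hr ambient incubation.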
Of the large screens only hits and unclear results are named; the others gave an inactive call; [ ] = another dose, or the depositor's remark. Hits are enriched below; roughly 5.3% of the tested compounds scored in any of these assays. Unless noted, the call rests on the fitted dose curve; in most records, active means well fitted curve in the direction sought with a large enough effect; inconclusive means small, poorly fitted or top-dose-only effect, or another doubt; inactive means no such curve, though single readings can be large; an effect the other way counts as inactive or inconclusive.

COc1ccc(-n2ccnc(NCc3ccc(C)cc3)c2=O)cc1OC	none (no result: FBPA coupling cs, Sfp PPTase inh, KDM4E inh)
COc1ccc(C2/C=C\CN(C(=O)C3CC3)C(C)C(=O)N2Cc2ccc(F)cc2)cc1 (centres undefined)	none (no result: Tau fluor counter, KDM4E inh, Tau fibril FP, Tau ThT inhib)
Nc1ccc(N(CCO)CCO)cc1	Tau fluor counter inconclusive, FBPA coupling cs -38, Sfp PPTase inh 13µM, Tau fibril FP 16µM, Tau ThT inhib 11µM
O=c1c2ccccc2oc2ccc(Oc3ccccc3)cc12	none (no result: Tau fluor counter, KDM4E inh, Tau fibril FP, Tau ThT inhib)
CC(C)Cc1ccc(C(C)C(=O)OCC(=O)c2c[nH]c3ccccc23)cc1 (centres undefined)	Tau fluor counter inconclusive, Tau fibril FP 22µM
CCc1ccc(NC(=O)Nn2cnnc2)cc1	none (no result: Tau fluor counter, FBPA coupling cs, KDM4E inh, Tau fibril FP, Tau ThT inhib)
COc1cc(Nc2ccccn2)cc(C(=O)Nc2cccc(C(F)(F)F)c2)c1	Tau fluor counter 14.1µM[quencher], KDM4E inh inconclusive
CC(=O)NC(c1cccs1)c1cc([N+](=O)[O-])c2cccnc2c1O (centres undefined)	Sfp PPTase inh 1µM, KDM4E inh 8.91µM, Tau ThT inhib inconclusive
C=CCn1c(SCC)nc2sc3c(c2c1=O)CCc1ccccc1-3	none
COC(=O)c1ccccc1NC(=O)COC(=O)c1ccccc1N=Nc1ccc(N(C)C)cc1	Tau fluor counter inconclusive, Tau ThT inhib 4.47µM
CCOCCCNC1=C(Cl)C(=O)c2ccccc2C1=O	Tau fluor counter inconclusive, Sfp PPTase inh 45µM, KDM4E inh inconclusive, Tau fibril FP inconclusive, Tau ThT inhib 16µM
Cc1cc(/C=C2/NC(=O)NC2=O)c(C)n1-c1ccc(N2CCOCC2)cc1	KDM4E inh inconclusive, Tau ThT inhib inconclusive
COCCN(CCOC)c1ncnc2c1c(-c1ccccc1)cn2-c1ccc(C)c(Cl)c1	none (no result: FBPA coupling cs, Sfp PPTase inh, KDM4E inh)
C=CCOC(=O)N[C@@H](c1ccc(Br)cc1)C(C(C)=O)C(C)=O	Tau fibril FP inconclusive
O=[N+]([O-])c1cc(C(F)(F)F)cc([N+](=O)[O-])c1NN=C1CCCCC1	Tau fluor counter inconclusive, Sfp PPTase inh inconclusive, KDM4E inh inconclusive, Tau fibril FP inconclusive, Tau ThT inhib 13µM
O=C1/C(=C\c2ccco2)SC(=S)N1Cc1ccccc1	Tau fluor counter inconclusive, Sfp PPTase inh inconclusive, Tau ThT inhib inconclusive
CCn1ncc(C2=NOC(C(=O)NCc3ccccc3)C2)c1C (centres undefined)	Sfp PPTase inh 79µM
CCCCCCNC(=O)N[C@@H](C(=O)NCCC[C@H]1CN2C(=NC[C@@H]2Cc2ccccc2)N1CCc1cccc(OC)c1)C(C)C	Sfp PPTase inh 3.55µM, KDM4E inh inconclusive, Tau ThT inhib inconclusive
N#CC1=C(N)N=C(SCc2ccccc2)C(C(N)=O)C12CCCCC2 (centres undefined)	none
CCOC(=O)c1ccc(N2N=C(C)/C(=C/C=C/c3ccco3)C2=O)cc1	Tau fluor counter inconclusive, Tau fibril FP inconclusive, Tau ThT inhib 3.2µM
Cc1cc(=O)[nH]c(NN=C2CCC(C(C)(C)C)CC2)n1 (centres undefined)	Sfp PPTase inh 50.1µM
COc1ccc(N2CCN(C(=O)c3cn(C4CCCCC4)c(=O)c4c3c3ccccc3n4C)CC2)cc1	Tau ThT inhib inconclusive (no result: FBPA coupling cs, Sfp PPTase inh, KDM4E inh)
O=C(O)Cn1c(O)c(C2=c3ccccc3=NC2=O)sc1=O	none (no result: Tau fluor counter, KDM4E inh, Tau fibril FP, Tau ThT inhib)
Cc1ccc(/C=N\NC(=O)CNC(=O)C23CC4CC(CC(C4)C2)C3)o1	Sfp PPTase inh 56µM (no result: Tau fluor counter, FBPA coupling cs, KDM4E inh, Tau fibril FP, Tau ThT inhib)
CNc1nc(-c2ccccn2)nnc1-c1ccccc1	Sfp PPTase inh 63µM, KDM4E inh inconclusive
O=C(Nc1ccccc1)Nc1sccc1-c1nc2ccccc2s1	Tau fluor counter inconclusive, Sfp PPTase inh inconclusive, KDM4E inh inconclusive, Tau fibril FP inconclusive, Tau ThT inhib inconclusive

Bioassay records: PubChem BioAssay, National Center for Advancing Translational Sciences (NCATS)
